# Lassa entry inh: blocks Lassa virus binding to or entry into cells; Lassa virus pseudotype entry inhibition, cell reporter; Potency, µM (highest dose often 37.9 µM), without a hit: at the top dose activity change, negative = inhibition, actives largely listed as inhibitors; actives 1.2% (n = 300,000); AID 540256; calls by dose curve; tested in HEK293 cells; further: potency means the concentration at half of the fitted maximal effect; on the % scale 0 is the no-effect control and ±100 the full control effect; nearly all actives have a fitted effect of over 50% in size
# Marburg entry inh: blocks Marburg virus binding to or entry into cells; Marburg virus pseudotyped entry inhibition, cell reporter; Potency, µM (top dose mostly 37.8 µM), inactives show top-dose activity change, negative = inhibition, hits mostly inhibitors; actives 1.8% (n = 300,000); AID 540276; calls by dose curve; tested in HEK293 cells; further: potency means the concentration at half of the fitted maximal effect; on the % scale 0 is the no-effect control and ±100 the full control effect
# Shiga toxin inh: Shiga toxin inhibition; AID 2315; inhibition, % at 38.7 µM; actives 9.2% (n = 290,000); Vero cells, Shiga toxin protein synthesis inhibition reporter; in the data active means inhibition mostly above about 28%, no sharp cut-off; inactive means mostly below about 43%; further: 0% is about no effect
# Pf growth 48h: inhibits P. falciparum growth in the first generation, 48 h | P. falciparum luciferase growth in erythrocytes, 48 h | Potency, µM (doses to about 28.7 µM), without a hit: at the top dose activity change, negative = inhibition, hits mostly inhibitors | actives 5.9% (n = 310,000); further: potency means the concentration at half of the fitted maximal effect; on the % scale 0 is the no-effect control and ±100 the full control effect
#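 First compound was added to culture medium, then infected red cells at 0.1% parasitemia and 2% hematocrit (final). After incubation at 37 C under 5% CO2, luciferase detection reagent was dispensed and light output recorded.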
# CHX counter: counter-screen hit for Shiga toxin inhibitors, cycloheximide. cell reporter, cycloheximide protein synthesis inhibition counterscreen. max response, %. actives 12% (n = 300,000); in the data active means max response mostly above about 13%, no sharp cut-off; inactive means mostly below about 14%; further: read at 38.3 µM for the half of the compounds with a filed dose; 0% is about no effect
# Pf growth 96h: P. falciparum growth inhibition at 96 hours. P. falciparum luciferase reporter growth, 96 h. Potency, µM (doses to about 28.7 µM), for the others: at the top dose activity change, negative = inhibition, most hits filed as inhibitors. actives 6.9% (n = 320,000). AID 504834; further: potency means the concentration at half of the fitted maximal effect; on the % scale 0 is the no-effect control and ±100 the full control effect
#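 Luminescence readout: decreased luciferase signal marks inhibited growth of reporter-expressing P. falciparum in infected red cells (2% hematocrit, 0.05% parasitemia final), exposed to compound two generations (96 h, 37 C, 5% CO2).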
# Numbers without * were called inactive; i = inactive; ? = inconclusive; . = no result shown; ! = a repeat was not active; [ ] = another dose, or the depositor's remark. The list is not random: actives were taken first. Their share in the collection is about 19%. Unless noted, the call rests on the fitted dose curve; in most records, active means well fitted inhibition curve with a large enough effect; inconclusive means small, poorly fitted or top-dose-only effect, or another doubt; inactive means no such curve, though single readings can be large or run the other way.
SMILES,Lassa entry inh,Marburg entry inh,Shiga toxin inh,Pf growth 48h,CHX counter,Pf growth 96h
Cc1ccc(SCC(=O)N2CCc3ccccc32)cc1,0%,28%,53*,77%,46*,?
COc1ccc(N2CCN(C3CC(=O)N(Cc4ccccc4)C3=O)CC2)cc1 (stereo not drawn),-2%[46.1 µM],6%[46.1 µM],3,-11%,4,-27%
O=C(c1cnn2cccnc12)N1CCN(Cc2ccc3c(c2)OCO3)CC1,8%,1%,-12,12%,-2,.
O=C(Nc1ccc2oc(-c3ccncc3)nc2c1)c1ccc(Br)o1,.,18%[46.1 µM],-10,39%,-5,26%
Cc1ccc(/C=C2/C(=O)NC(=O)N(CC3CCCO3)C2=O)s1 (stereo not drawn),7%,-15%,97*,13%,10,25%
Cc1ccc(C(=O)Cc2ccccc2)cc1,-21%[46.1 µM],?,.,.,.,.
CCCC(O)(c1ccc(Br)cc1)C(CN1CCOCC1)c1ccc(Cl)cc1 (stereo not drawn),?,?,-11,2.3µM*,1,39%
Cc1ccc(OCCCCN2CCC(C)CC2)c(Br)c1,?,15µM*,11,?,-1,-9%
COc1ccc(-c2cc(C(=O)Nc3sc4c(c3C#N)CCCC4)no2)cc1OC,12%[46.1 µM],?,.,.,.,.
CCOC(=O)c1c(NC(C)=O)sc(C(=O)NC2CCCC2)c1C,0%,0%[46.1 µM],-7,20%,-6,?
O=C(NCCc1ccncc1)Nc1ccc(F)cc1,1%,0%,-2,1%,-1,-4%
O=C(NCCCN1CCOCC1)C1(c2ccccc2)CCOCC1,24%,7%,-6,-5%,0,-16%
CC(=O)N1c2ccccc2C(=O)C1N1CCN(c2ccccc2)CC1 (stereo not drawn),-14%[46.1 µM],.,.,.,.,.
COc1ccc(-n2nc(C(=O)NCC(=O)N3CCN(c4ccccc4OC)CC3)c3ccccc3c2=O)cc1OC,11%,-13%[46.1 µM],-7,1.7µM*,3,?
O=C(O)CCc1ccc(S(=O)(=O)Nc2ccccc2C(=O)NCCc2ccccc2)cc1,8%[46.1 µM],?,80*,135%,30*,169%
COc1ccc(CCNC(=O)c2cc3c(-c4ccccc4F)nn(C)c3s2)c(OC)c1,-21%[46.1 µM],?,.,.,.,.
COC(=O)c1ccccc1NC(=O)CSc1nnc(C(CO)NC(=O)c2ccccc2)n1C (stereo not drawn),3%,0%,-23,0%,0,.
O=C(NC(=S)Nc1ccc(Cl)cc1)c1cncc(Br)c1,2%[46.1 µM],19%[46.1 µM],.,.,.,.
CCCc1nc2ccccc2c(=O)n1/N=C/c1ccccc1O,?,?,59,12µM*,47*,.
C=CCN1C(=O)c2cccc3c(N4CCCCC4)ccc(c23)C1=O,21%[46.1 µM],?,130*,47%,46*,-29%
COC(=O)Cn1c(=NC(=O)c2sc3ccccc3c2Cl)sc2cc(S(N)(=O)=O)ccc21,-19%,22%,-2,2%,-1,37%
CCCCOCCCn1c(-c2ccco2)nc2nc3ccccc3nc21,-26%,-46%,19,?,-1,9%
Cc1ccc(N)cc1S(=O)(=O)N(C)C,-22%,-20%[46.1 µM],8,-4%,2,-20%
COc1ccc(NC(=O)C/C(C)=N/NC(=O)c2cnccn2)c(OC)c1,10%[46.1 µM],13%[46.1 µM],34,-8%,37*,17%
COc1cccc(NC(=S)N(CCC(C)C)C(C)c2ccncc2)c1 (stereo not drawn),.,.,2,?,6,7%
SMILES,Lassa entry inh,Marburg entry inh,Shiga toxin inh,Pf growth 48h,CHX counter,Pf growth 96h
CCOc1cccc(C(=O)NC(=S)Nc2cccc(C)c2)c1,?,?,65*,46%,9,?
CCOC(=O)c1c(S(=O)(=O)NCC(=O)Nc2cc(C)ccc2OC)c(C)n(C)c1C,-6%[46.1 µM],.,-3,-9%,-2,9.3µM*
C=C(C)COc1ccc(-c2ncncc2Oc2ccc(OC)cc2)c(O)c1,?,?,85*,3.7µM*,28*,.
O=C1CC(c2ccc(F)cc2)CC(O)=C1C1NCCc2ccccc21 (stereo not drawn),23%,3%,25,-9%,19*,-27%
COc1ccc(-n2cc(CNC(C)c3ccncn3)c(-c3cccc(F)c3)n2)cc1 (stereo not drawn),-4%,?,22,-15%,-5,?
CC(C)CN(C(=O)COC(=O)CSc1ccccc1)c1c(N)n(Cc2ccccc2)c(=O)[nH]c1=O,13%,20%,.,-10%,.,34%
CC(=O)OCC1O[C@@H](O[C@@H]2C[C@H]3C(C)(C)[C@H](OC(C)=O)CC[C@]3(C)[C@H]3CC[C@]45C[C@]4(CC[C@H]5[C@@H](C)C[C@@H](O)[C@H](O)C(C)(C)O)[C@@]32C)[C@H](O)[C@@H](O)[C@@H]1O (stereo partly drawn),15µM*,?,-7,12µM*,-12,5.9µM*
O=C(CSc1nnc(CCCN2C(=O)c3cccc4cccc(c34)C2=O)n1-c1ccccc1)NCCCN1CCOCC1,12%,?,8,9.3µM*,-5,-20%
Oc1ccc(/C=N/Nc2ncc(Cl)cc2Cl)cc1,20%[46.1 µM],11%[46.1 µM],111*,11%,50*,?
Cc1cc(C)n(-c2nnc(Nc3ccc(C(C)C)cc3)c3ccccc23)n1,-15%[46.1 µM],.,.,.,.,.
O=C(Nc1ccc(NC(=O)c2cccs2)cc1)c1cccs1,22%[46.1 µM],?,83*,59%,43*,13%
CCCCn1c(-c2ccco2)nc2oc3ccccc3c(=O)c2c1=O,-7%,1%[46.1 µM],-2,?,0,9.3µM*
Cc1ccc(/C=C/C(=O)NCCCn2ccnc2)cc1,17%,9%[46.1 µM],-13,?,-3,35%
CC(C)CC(c1nnnn1C1CCCC1)N1CCN(C(=O)c2ccco2)CC1 (stereo not drawn),-26%,3%,15,-25%,5,9.3µM*
CCOC(=O)c1c(C)c(C(=O)Nc2ccc(N(C)C)cc2)c(C)n1CC,?,?,51,60%,22*,.
C=CCn1c(COc2ccc3c(c2)CCCC3)nnc1SCC(=O)Nc1cccc(SC)c1,-12%,?,58*,-22%,47*,-7%
CN(C)S(=O)(=O)c1ccc(NC(=O)Cc2ccc(S(=O)(=O)N3CCOCC3)s2)cc1,13%[46.1 µM],?,-11,?,4,9.3µM*
ClC1(CNc2ccccc2)CCN(Cc2ccccc2)CC1,8%[46.1 µM],?,.,.,.,.
COc1ccc(C2(O)CC3CCC(C2)N3c2cc(C)nc(-c3ccccc3)n2)cc1 (stereo not drawn),2%,12µM*,-19,12µM*,15,.
Oc1c(Br)cc(Br)cc1C=Nc1ccc2c(c1)OCCO2,.,.,50*,66%,32*,24%
COc1ccc(C2=NN(C(=O)c3ccco3)C(c3ccco3)C2)cc1OC (stereo not drawn),?,-27%[46.1 µM],41*,0%,14*,76%
COc1ccc(C(NC(C)=O)c2cc(Cl)c3cccnc3c2O)cc1OC (stereo not drawn),2.8µM*,?,-1,9.3µM*,-1,7%
COCCN(CC(=O)Nc1cccc(C)c1C)C(=O)c1oc2c(Cl)cccc2c1C,-24%,-18%,.,9.3µM*,.,?
O=C(O)Cc1csc(NC(=O)c2ccco2)n1,-3%,2%,-2,16%,7,.
O=C(Nc1ccccc1N1CCCC1)c1cc2ccccc2o1,13%,?,97*,?,52*,1%
